Assay outcomes deposited in PubChem by The Scripps Research Institute Molecular Screening Center.
ssDAF12 agonist: activates DAF-12 receptor from parasite S. stercoralis; HEK293 ssDAF-12/GRIP1 lit1-tk-luc reporter, luminescence; % of 3 µM dafachronic acid response; activation, % at 6.8 µM; 1% of 370,000 active;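 active means activation above the mean over all tested compounds plus 3 SD, cut at about 0.9% in these data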;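 further: 0% = DMSO-only wells and 100% = 3 µM delta7-dafachronic acid wells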
hgDAF-12 ag: hgDAF-12 agonism, primary luciferase screen; 1.8% of 370,000 active; activation, % at 6.8 µM; HEK293 GAL4-hgDAF12 UAS-luciferase reporter, agonist luminescence; normalized to butyrate control;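 active means activation above a cutoff set at the mean of all screened compounds plus 3 SD, cut at about 10% in these data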;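 further: 0% = DMSO wells and 100% = sodium butyrate wells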
hcDAF-12 act: H. contortus DAF-12 activation, primary screen | HEK293 hcDAF-12 lit1-tk-luc reporter, luminescence; 0% DMSO, 100% Δ7-dafachronic acid | activation, % at 6.8 µM | 1.4% of 370,000 active;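 active means activation above the mean of all tested compounds plus 3 SD, cut at about 5.5% in these data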;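 further: 100% = response to 3 µM Δ7-dafachronic acid high control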
GAA850 FXN act: frataxin GAA850 promoter activation. activation, % at 6 µM. 0.56% of 360,000 active. HEK293 lucGAA850 FXN promoter luciferase reporter, 24 h; percent of 10 µM SAHA response. AID 540364;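 active means activation above the average of all compounds screened plus 3 SD, cutoff fixed separately per campaign, cut at about 7.5% in these data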;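 further: 0% = DMSO wells and 100% = 10 µM SAHA wells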
DAX1 inh-1: DAX1 (NR0B1) inhibition, primary screen; HEK293T StAR-luciferase reporter, SF-1/DAX-1 repression relief; inhibition, % at 6.8 µM; 1.1% of 370,000 active; AID 652010;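 active means inhibition above the mean over all tested compounds plus 3 SD, cut at about 3.6% in these data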;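 further: 0% = DAX-1 cells with DMSO and 100% = cells lacking DAX-1 with DMSO; higher inhibition means more luminescence from relief of DAX-1 repression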
DAX1 inh-2: inhibits human nuclear receptor DAX1; P51843; HEK293 Gal4-DAX1 luciferase reporter, luminescence; inhibition, % at 6.75 µM; 0.99% of 340,000 active; AID 504766;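 active means inhibition above the mean over all tested compounds plus 3 SD, cut at about 4.2% in these data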;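 further: 0% = DAX1-transfected cells with DMSO and 100% = empty-vector control cells with DMSO; inhibition shows as a rise in luminescence from relieved DAX1 repression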
Target sequence (P51843 207-470 limits assumed): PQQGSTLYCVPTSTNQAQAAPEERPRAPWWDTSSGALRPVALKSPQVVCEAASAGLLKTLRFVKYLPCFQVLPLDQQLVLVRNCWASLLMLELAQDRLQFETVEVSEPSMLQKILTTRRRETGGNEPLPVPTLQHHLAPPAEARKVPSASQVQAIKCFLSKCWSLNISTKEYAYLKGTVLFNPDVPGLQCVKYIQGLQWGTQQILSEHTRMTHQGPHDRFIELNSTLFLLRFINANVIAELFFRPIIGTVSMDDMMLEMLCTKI
An asterisk follows results filed as active; / = not tested or not shown. Sampled rows, rich in hits. Any-hit rate of the full collection: about 4.5%.

SMILES	ssDAF12 agonist	hgDAF-12 ag	hcDAF-12 act	GAA850 FXN act	DAX1 inh-1	DAX1 inh-2
Cc1nc2ccc(Br)cn2c1C(=O)N/N=C\c1ccccc1[N+](=O)[O-]	0	10*	6.2*	1	0	/
CC1=CC=CC2=NC(=O)CC(C)(C(=O)N(CC(=O)NC3CCCC3)c3ccc(F)cc3)N12 (stereo unspecified)	-1	0	1	0	0	1
CCOc1cccc2sc(N(CCCN(C)C)C(=O)c3ccc(S(=O)(=O)N4CCCCCC4)cc3)nc12	-1	1	0	-1	2	0
Cc1cc(/C=C(\C#N)C(=O)NC2CC2)c(C)[nH]1	0	12*	0	6	3	3
C#CCOCCOCCOCCNc1nc(N2CCN(C(=O)[C@H](CCCN=C(N)N)n3cc(C(N)[C@@H](C)CC)nn3)CC2)nc(N2CCN(C(=O)[C@H](CCC(=O)O)n3cc([C@@H](N)CO)nn3)CC2)n1 (stereo partly specified)	-1	3	1	0	0	0
Cn1c(=O)[nH]c2ncn(C)c2c1=O	-1	11*	0	2	1	0
O=C(NCCc1ccccc1)c1ccc2nccnc2c1	0	11*	5	-3	4.2*	-1
CCCC12CN3CCN(CC(C3)/C1=N\NC(=O)c1ccccc1N)C2	0	6	2	2	2	2
Cc1cc(C)nc(N/N=C/c2sccc2C)n1	-1	5	0	4	2	1
C/C(=N\NC(=O)c1nn(C)cc1Br)c1ccncc1	-1	10	1	3	2	7.6*
CCOc1ccc(-n2c(SCC(=O)Nc3ccc(S(=O)(=O)Nc4nccs4)cc3)nnc2-c2ccccc2)cc1	-1	2	0	/	-1	/
O=C(COc1ccc(Br)cc1)N(Cc1nnc(-c2ccccc2Cl)o1)C1CC1	-2	1	0	2	0	0
Cc1ccc(C(=O)NCC(=O)OC(C)C(=O)Nc2ccccc2[N+](=O)[O-])s1 (stereo unspecified)	-1	3	0	1	3.6*	1
Cc1ccc2cn[nH]c2c1[N+](=O)[O-]	0	1	5.6*	1	0	4.9*
CCN(CC(=O)Nc1ccccc1C(F)(F)F)C(=O)c1ccc(N2C(=O)CCC2=O)cc1	-1	0	1	0	0	0
O=C(N/N=C/c1ccc(-c2ccccc2C(=O)O)o1)c1cccs1	0	12*	1	7	1	1
CCCn1c(NC(=O)c2ccc(C)cc2)nc2ccccc21	-1	4	-1	4	0	0
O=P(c1ccccc1)(c1ccccc1)C(O)c1ccccn1 (stereo unspecified)	1.2*	1	-1	1	0	/
O=c1[nH]c(CN2CCN(S(=O)(=O)c3cccs3)CC2)nc2c(Br)cc(Br)cc12	-2	0	0	2	1	-1
Cc1ccc(C(=O)N2CCN(c3ccccc3)CC2)cc1C	-1	0	1	2	1	0
Cn1cc(Cl)c(-c2nc3ccccc3[nH]2)n1	0	12*	4	1	1	1
O=C(c1cc2cc(Cl)ccc2oc1=O)N1CCCCCCC1	-1	0	2	2	0	4.5*
COc1cc2c(cc1NC(=O)C(C)N1CCN(S(=O)(=O)c3ccc(C)c(C)c3)CC1)oc1ccccc12 (stereo unspecified)	0	3	4	3	0	2
COC(=O)c1ccc(Cn2nnc3c(=O)[nH]c(C4CCCN(S(=O)(=O)c5cccc(Cl)c5)C4)nc32)cc1 (stereo unspecified)	-1	4	-1	0	0	0
CC(=O)NC(CCS(C)(=O)=O)C(=O)Nc1ccccc1C (stereo unspecified)	-1	-1	-2	-4	-1	1
SMILES	ssDAF12 agonist	hgDAF-12 ag	hcDAF-12 act	GAA850 FXN act	DAX1 inh-1	DAX1 inh-2
O=C1c2ccccc2C(=O)N1CCCn1c2ccc(Cl)cc2c2nc3ccccc3nc21	-1	-1	-1	2	1	1
Nc1ccccc1-c1ccc(Cl)cc1	-1	2	1	2	4.1*	-1
Cc1ccc([N+](=O)[O-])cc1-c1ccc(/C=N/NC(=O)CN2CCOCC2)o1	0.9*	2	1	0	0	-1
O=C(Nc1ccon1)c1csc2c1CCCC2	-2	5	0	0	0	-1
CN(Cc1ccccc1)C(=O)OCc1cn(Cc2c(F)cccc2F)nn1	-1	-1	-3	/	0	/
Cn1c(CNc2ccccc2F)nc2ccccc21	0	11*	5	/	/	/
COc1ccc(C(=O)Nc2cccc(C)c2)cc1	0	11*	3	3	4.0*	0
Cc1cc(-c2nnc(SCC(=O)Nc3cccc4ccccc34)n2N)n[nH]1	-1	0	-2	/	-2	/
O=C(O)CC1COc2ccccc2N1C(=O)c1ccccc1Cl (stereo unspecified)	1.5*	-2	-2	1	0	0
NC(=O)c1ccccc1NC(=O)c1ccc2c(c1)OCO2	0	11*	2	3	1	2
COc1ccccc1NS(=O)(=O)c1ccc(C)c(NC(=O)NCCCl)c1	0	-5	0	2	-1	4.4*
CCCCOCCCNC(=O)C[C@H]1C[C@@]2(C(=O)OC)C(=C[C@H](C(C)C)O[C@@H]2C2CC2)N(Cc2ccc3c(c2)OCO3)C1=O	-2	-3	1	/	0	/
COc1cccc(C(=O)Nc2nnc(Cc3ccc(OC)c(OC)c3)s2)c1	-2	0	-2	1	0	1
COC(=O)CN1C(=O)S/C(=C/c2cc(C)n(C)c2C)C1=O	-1	8	-1	8.8*	1	1
Cc1cc(/C=C2\C(=O)NN(c3ccccc3)C2=O)c(C)n1-c1ccccc1O	-1	-4	-1	-2	0	5.4*
CCOC(=O)[C@]12CCCC=C1N(CCCOC)C(=O)[C@@H]2CC(=O)NCCCN1CCCC1=O	-1	2	0	/	0	/
O=C(Cn1nc(-c2ccccc2F)ccc1=O)Nc1ccc(S(=O)(=O)N2CCCCCC2)cc1	-1	-3	0	3	0	6.6*
COC(=O)CSCc1nc2ccccc2[nH]c1=O	1	2	5.6*	3	-1	0
Cc1cccc(OCC(=O)Nc2cc(C)ccc2O)c1	1.1*	2	2	2	-1	0
CCOC(=O)C1=CN(Cc2ccco2)S(=O)(=O)N(CC)C1c1ccc(F)c(Cl)c1 (stereo unspecified)	-1	-3	0	-2	1	0
